HSF1 inhib – HSF1 inhibition; NIH3T3-HGL HSE-luciferase, MG132-induced, luminescence 8 h; stronger effect = lower value; activity change, negative = inhibition, % at 7.5 µM (by protocol); hit rate 0.77% among 300,000; AID 2098;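 active means more than half of replicate wells show activity change below -50%, luminescence cut by over half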;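 further: luciferase reports HSF-1 transcriptional activity via heat shock element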
HSF-1 act – increases HSF-1 driven luciferase reporter signal; NIH3T3-HGL HSF-1 luciferase reporter, MG132, 8 h; 100% = twice DMSO control signal; activation, % at 9 µM; hit rate 1.7% among 300,000; AID 504408;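 active means mean replicate activation of at least 50% with a set share of replicates each reaching 50%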
NPR2 activator – GC-B (human) receptor activation | P20594 | HEK293-GC-B cells, CNP EC30, cGMP TR-FRET; 0% at EC30 CNP, 100% saturating CNP | activation, % at 10 µM | hit rate 0.11% among 370,000;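 active means activation at 10 µM reaching about 35% in either raw or pattern-adjusted values, limit read from the data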
Target sequence (P20594 whole entry, looked up): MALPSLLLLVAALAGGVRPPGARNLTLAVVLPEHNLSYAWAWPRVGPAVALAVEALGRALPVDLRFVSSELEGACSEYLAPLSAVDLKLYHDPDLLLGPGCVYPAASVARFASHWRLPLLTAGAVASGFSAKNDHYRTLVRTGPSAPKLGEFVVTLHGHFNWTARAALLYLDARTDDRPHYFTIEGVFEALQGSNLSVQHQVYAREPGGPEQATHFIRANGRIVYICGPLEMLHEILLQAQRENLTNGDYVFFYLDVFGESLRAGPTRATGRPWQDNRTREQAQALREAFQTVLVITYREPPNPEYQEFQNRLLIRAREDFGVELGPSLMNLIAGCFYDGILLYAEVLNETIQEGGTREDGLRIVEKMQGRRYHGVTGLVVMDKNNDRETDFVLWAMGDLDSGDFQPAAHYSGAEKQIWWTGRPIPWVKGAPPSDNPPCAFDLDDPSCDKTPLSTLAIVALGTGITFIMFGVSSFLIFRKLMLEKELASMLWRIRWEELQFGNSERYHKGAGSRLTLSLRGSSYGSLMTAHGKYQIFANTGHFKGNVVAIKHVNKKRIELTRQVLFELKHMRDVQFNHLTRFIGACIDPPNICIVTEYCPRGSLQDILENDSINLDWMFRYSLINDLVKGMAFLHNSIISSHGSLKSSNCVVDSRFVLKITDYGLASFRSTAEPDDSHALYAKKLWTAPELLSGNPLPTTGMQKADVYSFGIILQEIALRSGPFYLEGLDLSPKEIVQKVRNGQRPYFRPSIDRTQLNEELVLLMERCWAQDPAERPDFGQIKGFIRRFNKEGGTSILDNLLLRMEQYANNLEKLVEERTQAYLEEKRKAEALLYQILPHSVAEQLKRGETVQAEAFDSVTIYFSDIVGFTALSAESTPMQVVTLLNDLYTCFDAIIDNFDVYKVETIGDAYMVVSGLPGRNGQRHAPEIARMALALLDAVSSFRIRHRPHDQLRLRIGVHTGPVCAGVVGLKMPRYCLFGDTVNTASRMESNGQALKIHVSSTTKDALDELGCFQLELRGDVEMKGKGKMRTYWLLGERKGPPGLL
aDG glyco act – increases alpha dystroglycan glycosylation; Pro5-aDG cells, alpha-DG glycosylation AlphaScreen (IIH6); 0% Pro5, 100% B10-LARGE cell signal; activation, % at 10 µM; hit rate 0.22% among 360,000;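 active means activation of at least 8% versus controls, or a plate z-score of at least 8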;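 further: Pro5 are CHO cells carrying HIG-tagged alpha-DG that lacks glycosylation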
Dyrk1A ADPGlo – blocks rat Dyrk1A kinase activity; Q63470; ADP-Glo luminescence, NFATc1 peptide; inhibition, % at 12.5 µM; hit rate 0.43% among 310,000; AID 504441; in the data active means inhibition above about 50%
NPR1 activator – GC-A (human) enzyme activation. P16066. HEK293 GC-A cells, cGMP TR-FRET, EC30 ANP; 0% at EC30 ANP, 100% saturating ANP. activation, % at 10 µM. hit rate 0.14% among 370,000. AID 1671463; in the data active means activation above about 40%
Hits are given with their value. Compounds with a hit are over-represented: about 2.5% of the library has one in this group of screens.

For CCOc1ccc(C2c3cc(OC)c(OC)cc3CC(=O)N2c2ccccc2)cc1 (stereo unspecified) the results were HSF1 inhib inactive, HSF-1 act inactive, NPR2 activator inactive, aDG glyco act inactive, Dyrk1A ADPGlo inactive and NPR1 activator inactive.
`O=C(CC(=O)c1ccccc1[N+](=O)[O-])c1ccccc1` gave HSF1 inhib -69.8 and HSF-1 act inactive.
For CCC1CCCCN1C(=O)c1cc(-c2ccc(Cl)c(Cl)c2)on1 (stereo unspecified) the results were HSF1 inhib inactive, HSF-1 act inactive, NPR2 activator inactive, aDG glyco act inactive and NPR1 activator inactive.
For CC(C)(C)c1ccc(/C=C(\C#N)C(=O)Nc2ccccn2)cc1 the results were HSF1 inhib -59, HSF-1 act inactive, NPR2 activator inactive, aDG glyco act inactive, Dyrk1A ADPGlo inactive and NPR1 activator inactive.
For OC(COc1ccc(F)cc1Cl)CN1CCC(Cc2ccccc2)CC1 (stereo unspecified) the results were HSF1 inhib inactive, HSF-1 act inactive, NPR2 activator inactive, aDG glyco act inactive, Dyrk1A ADPGlo 51 and NPR1 activator inactive.
Screening c1ccc(N2CCN(c3nc(NCc4ccco4)c4ccccc4n3)CC2)cc1 returned HSF1 inhib inactive, HSF-1 act inactive, NPR2 activator inactive, aDG glyco act inactive, Dyrk1A ADPGlo inactive and NPR1 activator inactive.
O=C(CCNC(=O)c1ccc(Cl)cc1)Nc1cc(C(F)(F)F)ccc1N1CCOCC1 was read as NPR2 activator inactive, aDG glyco act inactive and NPR1 activator inactive.
For O=C1c2ccccc2C(=O)N1CCOc1ccccc1Cl the results were HSF1 inhib inactive, HSF-1 act 71, NPR2 activator inactive, aDG glyco act inactive, Dyrk1A ADPGlo inactive and NPR1 activator inactive.
`c1ccc(-c2csc(Nc3ccccn3)n2)cc1` gave HSF1 inhib inactive, HSF-1 act 82, NPR2 activator inactive, aDG glyco act inactive, Dyrk1A ADPGlo inactive and NPR1 activator inactive.
`Cc1ccc(C)c(NC(=O)C2(C)CCN2C(=O)C(C)C)c1` (stereo unspecified) gave NPR2 activator inactive, aDG glyco act inactive and NPR1 activator inactive.
`COc1ccc(/C=N/n2c(-c3cc(C)[nH]n3)n[nH]c2=S)cc1OC` gave HSF1 inhib -74, HSF-1 act inactive, NPR2 activator inactive, aDG glyco act inactive and NPR1 activator inactive.
CCc1nnc(N/N=C/c2cc(Br)c(O)cc2O)n1N was read as HSF1 inhib inactive, HSF-1 act 57, NPR2 activator inactive, aDG glyco act inactive, Dyrk1A ADPGlo inactive and NPR1 activator inactive.
For Cc1ccc(C(=O)OCC(=O)NCCNC(=O)COC(=O)c2ccc(C)s2)s1 the results were HSF1 inhib inactive, HSF-1 act inactive, NPR2 activator inactive, aDG glyco act inactive, Dyrk1A ADPGlo inactive and NPR1 activator inactive.
Cc1cccc(NC(=O)C[n+]2ccccc2)c1 was read as HSF1 inhib inactive, HSF-1 act inactive, NPR2 activator inactive, aDG glyco act inactive, Dyrk1A ADPGlo inactive and NPR1 activator inactive.
Screening CCOC(=O)c1c(NC(N)=O)sc(C)c1C returned HSF1 inhib inactive, HSF-1 act inactive, NPR2 activator inactive, aDG glyco act inactive, Dyrk1A ADPGlo inactive and NPR1 activator inactive.
For COc1ccc(CCNC(=O)c2ccc(SC)cc2OC)cc1 the results were HSF1 inhib inactive, HSF-1 act inactive, NPR2 activator inactive, aDG glyco act inactive, Dyrk1A ADPGlo inactive and NPR1 activator inactive.
`O=C(CN1C(=O)NC2(CCOc3ccccc32)C1=O)c1ccc(F)cc1` (stereo unspecified) gave HSF1 inhib inactive, HSF-1 act inactive, NPR2 activator inactive, aDG glyco act inactive, Dyrk1A ADPGlo inactive and NPR1 activator inactive.
CC(Nc1ncnc2sccc12)c1ccccc1 (stereo unspecified) was read as HSF1 inhib -81, HSF-1 act inactive, NPR2 activator inactive, aDG glyco act 2.2, Dyrk1A ADPGlo inactive and NPR1 activator inactive.
Screening N#Cc1ccc(C(=O)NNC(=O)c2ccncc2)cc1 returned HSF1 inhib inactive, HSF-1 act inactive, NPR2 activator inactive, aDG glyco act inactive, Dyrk1A ADPGlo inactive and NPR1 activator inactive.
`N#C/C(=C/c1ccc(N2CCOCC2)o1)c1ccc(Br)cc1` gave HSF1 inhib inactive, HSF-1 act 94, NPR2 activator inactive, aDG glyco act inactive, Dyrk1A ADPGlo inactive and NPR1 activator inactive.
On1c(-c2ccccc2)nc2ccc(Cl)cc21 was read as HSF1 inhib inactive, HSF-1 act 54.3, NPR2 activator inactive, aDG glyco act inactive, Dyrk1A ADPGlo inactive and NPR1 activator inactive.
Screening CCOc1cc(CNc2ccc3c(c2)OCCO3)cc(Br)c1OCC returned HSF1 inhib -82, HSF-1 act inactive, NPR2 activator inactive, aDG glyco act inactive, Dyrk1A ADPGlo inactive and NPR1 activator inactive.
For CCc1nc(SCc2nc3ccccc3[nH]2)c2oc3ccccc3c2n1 the results were HSF1 inhib inactive, HSF-1 act inactive, NPR2 activator inactive, aDG glyco act inactive, Dyrk1A ADPGlo inactive and NPR1 activator inactive.
Screening Cc1ccc(S(=O)(=O)Cc2nnnn2-c2ccccc2)cc1 returned HSF1 inhib inactive, HSF-1 act inactive, NPR2 activator inactive, aDG glyco act inactive, Dyrk1A ADPGlo inactive and NPR1 activator inactive.
Screening CCOC(=O)N/N=C\c1ccc(C)s1 returned HSF1 inhib -79, HSF-1 act inactive, NPR2 activator inactive, aDG glyco act inactive, Dyrk1A ADPGlo inactive and NPR1 activator inactive.
CCC(=O)N1C(C(=O)N2CCCC2)CSC1c1ccc(OC)cc1 (stereo unspecified) was read as HSF1 inhib -88, HSF-1 act inactive, NPR2 activator inactive, aDG glyco act inactive, Dyrk1A ADPGlo inactive and NPR1 activator inactive.
Screening Cc1cccc(N2CCN(S(=O)(=O)c3c(C)[nH]c(C)c3C(=O)N3CCCC3)CC2C)c1 (stereo unspecified) returned HSF1 inhib inactive, HSF-1 act 55, NPR2 activator inactive, aDG glyco act inactive, Dyrk1A ADPGlo inactive and NPR1 activator inactive.
`COC(=O)c1cc(CSc2nc3ccccc3[nH]2)oc1C` gave HSF1 inhib inactive, HSF-1 act inconclusive, NPR2 activator inactive, aDG glyco act inactive, Dyrk1A ADPGlo inactive and NPR1 activator inactive.
CCOC(=O)CC(c1ccc(N)cc1)n1c(C)ccc1C (stereo unspecified) was read as HSF1 inhib inactive, HSF-1 act inactive, NPR2 activator inactive, aDG glyco act inactive, Dyrk1A ADPGlo inactive and NPR1 activator inactive.
For COc1ccc(CN2C(=O)C(Cc3ccccc3)Nc3ncnc(N4CCc5ccccc5C4)c32)cc1 (stereo unspecified) the results were HSF1 inhib inactive and HSF-1 act 71.

Compound activity: PubChem, several laboratories
